# According to PubChem BioAssay (NCI):
# Compounds without any hit were thinned out: in the full panel of roughly 79,000, 15% have a hit. A number with no mark means an inactive call. The source made the active and inactive calls. Rule as the data show it: active = growth inhibition above about 70%; inactive = the rest.
# Tests used:
# [1] = NCI Yeast Anticancer Drug Screen. Data for the rad50 strain (AID 155);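 also: 0% = growth of vehicle-only cultures of the same strain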; conditions: S. cerevisiae rad50 strain growth inhibition; at 50.0 µM; stronger effect = higher value
# Method in brief: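 Relative growth inhibition (compound vs vehicle) was measured in yeast with a defined repair-gene alteration.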
# [2] = NCI Yeast Anticancer Drug Screen. Data for the mec2-1 strain (AID 157); conditions: S. cerevisiae mec2-1 strain, at 50.0 µM, stronger effect = higher value
# Method in brief: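 Test agents were screened against the mec2-1 yeast strain, with defined DNA repair or cell cycle alteration. Growth was scored as inhibition against vehicle-only controls.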
# [3] = NCI Yeast Anticancer Drug Screen. Data for the sgs1 mgt1 strain (AID 161);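 also: 0% = growth of cultures given vehicle only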; conditions: S. cerevisiae sgs1 mgt1 strain, at 50.0 µM, stronger effect = higher value
# Method in brief: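 Read-out: growth inhibition vs vehicle controls. Cells: mutant yeast strain deficient in DNA damage repair.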
# [4] = NCI Yeast Anticancer Drug Screen. Data for the cln2 rad14 strain (AID 165);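 also: 0% = growth equal to vehicle treated cultures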; conditions: S. cerevisiae cln2 rad14 strain, at 50.0 µM, stronger effect = higher value
# Method in brief: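 Growth of compound-exposed yeast (cln2 rad14 genotype) measured and expressed as inhibition relative to vehicle.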
# [5] = NCI Yeast Anticancer Drug Screen. Data for the bub3 strain (AID 167); conditions: S. cerevisiae bub3 mutant strain, at 50.0 µM, stronger effect = higher value
# Method in brief: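 Screening used yeast with an engineered genetic alteration affecting cell cycle control. Compound-exposed cultures were compared with vehicle cultures, and reduced growth was taken as inhibition.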
# [6] = NCI Yeast Anticancer Drug Screen. Data for the mlh1 rad18 strain (AID 175); conditions: S. cerevisiae mlh1 rad18 strain growth inhibition; at 50.0 µM; stronger effect = higher value
# Method in brief: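 In this whole-cell yeast screen, a strain with altered DNA damage repair is challenged with compound, and its growth is measured against matched vehicle-treated controls.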
SMILES,growth inhibition [1],growth inhibition [2],growth inhibition [3],growth inhibition [4],growth inhibition [5],growth inhibition [6]
NC1=NN(c2ccccc2)C(=O)C1/C(=N\NC(=O)c1cc2ccccc2cc1O)C(=O)Nc1ccc(Cl)cc1 (stereo not given),40.5%,21.9%,-7.4%,24.8%,22.8%,49.5%
Cc1cccc(C(=O)O)c1[N+](=O)[O-],10.4%,1.05%,-8.25%,-8.35%,-14%,7.1%
COc1ccc(CCCNC(=O)c2cc(OC)c(OC)cc2CCO)cc1OC,18.9%,15.1%,-45.5%,-9.6%,-31.2%,-11.8%
O=C1OC(C(O)CO)C(C(O)CO)OC1=O (stereo not given),-9.3%,-15.6%,-39.5%,-7.35%,-12.3%,1.6%
Nc1ncnc(Nc2ccc(S(=O)(=O)O)cc2)n1,-35.9%,-32.6%,-31.1%,-1.25%,-34.9%,-27.2%
C[C@]12CC[C@@H]3c4cc(C=O)c(OCc5ccccc5)cc4CC[C@H]3[C@@H]1CCC2OCc1ccccc1 (stereo not given in full),12.4%,-8.15%,0.45%,2.9%,-2.65%,-0.95%
Cn1cc(C2NC(=O)c3ccccc3N2)c2ccccc21 (stereo not given),-25.1%,-15.7%,-7.1%,12%,-15%,-11.7%
Cc1[nH]c2ccccc2c1C(c1ccccc1O)c1c(C)[nH]c2ccccc12,20.6%,23.4%,14.2%,18.6%,13.2%,33.4%
CCOC(=O)C(NC(=O)c1cccc(Cl)c1)(Nc1ccc(S(=O)(=O)Nc2cc(C)on2)cc1)C(F)(F)F (stereo not given),67.2%,69.3%,82.3% (active),84.7% (active),79.2% (active),91% (active)
COc1cc(C2NC(=O)C(C)(C)O2)cc(OC)c1OC (stereo not given),-2.05%,-9.85%,-8.75%,-17.8%,4.8%,-37%
